Assay in all cases: NCI-60 one-dose screen, 48 h (100 = growth as untreated, 0 = no growth, -100 = all killed)
Assay [1] concerns NCI-H226 lung. Conditions: 10 µM.
Assay [2] concerns HOP-62 NSCLC. The settings on record: 10 µM unless noted.
Assay [3] concerns NCI-H460 lung. The settings on record: 10 µM unless noted.
Assay [4] relates to HOP-92 NSCLC. Conditions: 10 µM unless noted.
Assay [5] concerns NCI-H522 lung. Conditions: 10 µM.
For assay [6], the system named is A549/ATCC NSCLC. The settings on record: 10 µM unless noted.
The subject of assay [7] is 786-0 renal. Conditions: 10 µM unless noted.
In assay [8] the test system is COLO 205 colon. The settings on record: 10 µM unless noted.
Assay [9] concerns NCI-H322M lung. The settings on record: 10 µM unless noted.

Molecules are shown by their SMILES. Compounds without any hit were thinned out: in the full panel of roughly 83,000, 20% have a hit.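 Single-concentration screen, 48 h exposure, 96-well plates. Endpoint: percent growth. Below 10 = active.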 Values without a mark were called inactive. The source made the active and inactive calls.

As for `C=CC[P+](c1ccccc1)(c1ccccc1)c1ccccc1`, the growth was 74.1% in assay [1]; 81.7% in [2]; 53.5% in [3]; 25.4% in assay [4]; 15.1% in assay [5]; 69.6% in [6]. Further, the growth in assay [7] is 84.5%; in assay [8], 32.8%.
Consider `CCCCC/C=C\C/C=C/CCCCCCCCNC(=O)Nc1ccc([N+](=O)[O-])cc1`, for which the growth in assay [1] was 93.5%; in assay [9] it was 120%; in [3] it was 84.4%; in assay [4], -1.17% (active); in [5], 41.5%; in assay [6], 97%. Further, the results for the growth in assay [7] and in [8] were 102% and 95%, respectively.
As for `O=C(CCCCCCC(=O)Nc1ccc2c(c1)/C(=C/c1ccc[nH]1)C(=O)N2)NO`, the growth in assay [1] is 27.6%; in assay [9], 15.1%; in assay [3], 25.8%; in [4], -19.7% (active); in assay [5], 14.8%; in assay [6], 34.9%. Also, the growth was 26.2% in assay [7] and -58.6% (active) in assay [8].
Regarding `CCCCC(=O)N/N=C/c1cc(I)cc(I)c1O`, the growth was 73.3% in assay [1]; 42.5% in assay [2]; 28.1% in [3]; 48.7% in assay [4]; 60.5% in [5]; 46.6% in assay [6]. The growth in [7] is 56.9%; in assay [8], 57%.
Turning to `COc1nc2c(cc1S(=O)(=O)c1ccccc1)CCc1c-2cnn1-c1cccc(Cl)c1`, the growth in assay [1] was 80.3%; in assay [2], 90.7%; in assay [3], 80.6%; in assay [4] it was 46.6%; in [5], 75.6%; in assay [6], 66.2%. Besides, the growth is 72.8% in [7] and 103% in assay [8].
As for `COc1nc2c(cc1S(=O)(=O)c1ccccc1)CCc1c-2cnn1-c1ccccc1`, the growth was 87.2% in assay [1]; 81.3% in [2]; 77.5% in [3]; 47.9% in assay [5]; 57.7% in [6]; 76.5% in assay [7]. The growth in assay [8] is 96.3%.
Consider `Cc1ccc(S(=O)(=O)N2CCc3ccc(O)c4c3C2Cc2cc(Cl)ccc2-4)cc1` (stereo unspecified), for which the growth in assay [9] was 78.3%; in assay [2] it was 69.2%; in assay [3], 33.6%; in assay [4], 62.8%; in assay [5], 18.4%; in [6], 53.9%. Besides, the growth in [7] was 88.2%.
With `CCN(C(=O)c1ccc2c3c(cccc13)C=C2)c1ccccc1`, the growth was 93.3% in [1]; 99.8% in [2]; 111% in assay [3]; 86.5% in assay [4]; 80.2% in assay [6]; 91.1% in assay [7]. In [8], the growth was 119%.
Turning to `Cc1ccc2c(N/N=C\c3ccco3)cc(C)nc2n1`, the growth in [1] was 77.6%; in [3], 34.1%; in [4], 40.4%; in assay [6], 46.4%; in assay [7], 49.2%; in assay [8], 8.81% (active).
On to `COc1ccc(NC(=O)COc2ccccc2)c(C(N)=O)c1`, for which the growth in [1] was 71.6%; in assay [2], 20.3%; in [3], 11.2%; in [5], 6.28% (active); in assay [6] it was 24.8%; in assay [7] it was 35.2%. Moreover, the growth in [8] was -12.1% (active).
As to `Clc1ccc(C2=NN(c3ccccc3)[C@H](c3cn(-c4ccccc4)nc3-c3ccccc3)C2)cc1`, the growth in assay [1] was 96.1%; in assay [2], 108%; in assay [3], 108%; in assay [5], 91.5%; in assay [6], 97.8%; in assay [7] it was 103%. Further, the growth in assay [8] was 114%.
With `O=[N+]([O-])c1cc2c(cc1Br)C1C(C3C2C(Cl)(Cl)C(Cl)=C(Cl)C3(Cl)Cl)C(Cl)(Cl)C(Cl)=C(Cl)C1(Cl)Cl` (stereo unspecified), the growth in assay [1] was 86.7%; in assay [2], 92.2%; in assay [3], 107%; in assay [4] it was 100%; in assay [5] it was 83.1%; in [6], 95.7%. Moreover, the growth in [7] was 89.9%; in assay [8], 110%.
In the case of `CSc1nnc(-c2sc3nnc(-c4ccccc4)c(-c4ccccc4)c3c2O)o1`, the growth is 87.7% in [1]; 71.1% in assay [2]; 56.7% in assay [3]; 80.5% in assay [6]; 88.7% in assay [7]; 110% in assay [8].
Turning to `C=C(C)COC(=O)c1ccccc1C(=O)OCC1(C)CO1` (stereo unspecified), the growth in assay [1] was 102%; in [2], 102%; in [3], 108%; in [6] it was 94.8%; in assay [7], 105%; in assay [8] it was 106%.

Source of the values: PubChem BioAssay (NCI).
